Assay results as given in PubChem BioAssay (EPA / NIEHS).
Results filed as inconclusive are left out. Calls of active or inactive are those of the source. How the source made its calls: active means hit-call score of the fitted dose curve at least 0.9, where 1 is the maximum; inconclusive means response in the unintended direction; inactive means score below 0.9.

These compounds were tested against human Adenosine A1 Receptor (AdoRA1), ADORA1 (gene 134) (UniProt P30542) (assay: NVS_GPCR_hAdoRA1: NovaScreen (NVS) G Protein-Coupled Receptor Assay for human Adenosine A1 Receptor (AdoRA1) (AID 2283254)).
Chain of human Adenosine A1 Receptor (AdoRA1), ADORA1 (gene 134) (P30542 whole entry, looked up): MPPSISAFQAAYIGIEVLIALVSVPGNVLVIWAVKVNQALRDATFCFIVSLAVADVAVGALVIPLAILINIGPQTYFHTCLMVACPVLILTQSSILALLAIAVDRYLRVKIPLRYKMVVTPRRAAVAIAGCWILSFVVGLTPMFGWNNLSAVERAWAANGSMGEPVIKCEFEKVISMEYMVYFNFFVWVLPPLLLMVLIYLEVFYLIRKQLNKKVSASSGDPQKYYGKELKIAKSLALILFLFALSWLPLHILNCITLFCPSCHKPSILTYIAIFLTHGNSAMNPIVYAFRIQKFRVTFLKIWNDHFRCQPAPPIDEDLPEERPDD
Outline: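 Radioligand competition binding on human cortical membranes, 1 h after compound addition; bound radioactivity read by filtration and scintillation counting. Loss of signal versus DMSO baseline scored as displacement; primary screen duplicate at 25 uM, actives retested in concentration series.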

Compound	AC50	outcome
CC(C)(c1ccccc1)c1ccc(O)cc1	9.28 µM (active)	–
Oc1ccc(C(c2ccc(O)cc2)(C(F)(F)F)C(F)(F)F)cc1	16.6 µM (active)	–
CCC(C)(c1ccc(O)cc1)c1ccc(O)cc1	25 µM (active)	–
Oc1c(Cl)c(Cl)c(Cl)c(Cl)c1Cl	–	inactive
CCNc1nc(NC(C)C)nc(SC)n1	13.7 µM (active)	–
Cc1cc2c3c(c1)C(c1ccccc1)=N[C@@H](NC(=O)c1ccncc1)C(=O)N3CC2	–	inactive

What follows are compounds tested against human Serotonin, 5-Hydroxytryptamine Receptor 7 (5HT7), HTR7 (gene 3363) (UniProt P34969) (assay: NVS_GPCR_h5HT7: NovaScreen (NVS) G Protein-Coupled Receptor Assay for human Serotonin, 5-Hydroxytryptamine Receptor 7 (5HT7) (AID 2283255);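 further: hits reduce specific radioligand binding relative to DMSO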).
Chain of human Serotonin, 5-Hydroxytryptamine Receptor 7 (5HT7), HTR7 (gene 3363) (P34969 whole entry, looked up): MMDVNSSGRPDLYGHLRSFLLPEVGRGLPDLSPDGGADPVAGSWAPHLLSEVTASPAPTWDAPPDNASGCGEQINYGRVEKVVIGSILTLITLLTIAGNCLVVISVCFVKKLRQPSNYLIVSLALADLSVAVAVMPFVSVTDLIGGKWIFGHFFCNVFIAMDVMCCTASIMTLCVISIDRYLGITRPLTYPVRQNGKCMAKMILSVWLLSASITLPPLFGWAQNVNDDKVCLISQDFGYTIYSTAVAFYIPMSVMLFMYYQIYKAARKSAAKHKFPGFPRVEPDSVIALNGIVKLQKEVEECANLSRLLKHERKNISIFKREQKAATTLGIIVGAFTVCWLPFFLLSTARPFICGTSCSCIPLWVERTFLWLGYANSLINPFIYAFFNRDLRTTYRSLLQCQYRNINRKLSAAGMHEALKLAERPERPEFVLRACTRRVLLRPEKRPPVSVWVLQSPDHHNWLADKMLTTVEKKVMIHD
Outline: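 Filter-bound radioactivity counted after 1 h, with loss of specific radioligand binding fitted against DMSO. Membrane protein came from CHO cells expressing human 5HT7. Chemicals were tested first at 25 uM in duplicate, then in concentration series if active.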

Compound	AC50	outcome
Oc1ccc(C(c2ccc(O)cc2)(C(F)(F)F)C(F)(F)F)cc1	5.73 µM (active)	–
CCC(C)(c1ccc(O)cc1)c1ccc(O)cc1	15.9 µM (active)	–
COc1ccc(O)c(C(C)(C)C)c1	–	inactive
C[C@]12CCC(=O)C=C1CC[C@@H]1[C@@H]2CC[C@]2(C)C(=O)CC[C@@H]12	–	inactive
CCCCCCCCCC[N+](C)(C)CCCCCCCCCC	5.73 µM (active)	–
O=C(O)C(F)(F)C(F)(F)C(F)(F)C(F)(F)C(F)(F)C(F)(F)C(F)(F)C(F)(F)C(F)(F)F	16.4 µM (active)	–
Cc1cc2c3c(c1)C(c1ccccc1)=N[C@@H](NC(=O)c1ccncc1)C(=O)N3CC2	25 µM (active)	–

The compounds below were run against human Adenosine A2a Receptor (AdoRA2a), ADORA2A (gene 135) (UniProt P29274) (assay: NVS_GPCR_hAdoRA2a: NovaScreen (NVS) G Protein-Coupled Receptor Assay for human Adenosine A2a Receptor (AdoRA2a) (AID 2283256)).
Chain of human Adenosine A2a Receptor (AdoRA2a), ADORA2A (gene 135) (P29274 whole entry, looked up): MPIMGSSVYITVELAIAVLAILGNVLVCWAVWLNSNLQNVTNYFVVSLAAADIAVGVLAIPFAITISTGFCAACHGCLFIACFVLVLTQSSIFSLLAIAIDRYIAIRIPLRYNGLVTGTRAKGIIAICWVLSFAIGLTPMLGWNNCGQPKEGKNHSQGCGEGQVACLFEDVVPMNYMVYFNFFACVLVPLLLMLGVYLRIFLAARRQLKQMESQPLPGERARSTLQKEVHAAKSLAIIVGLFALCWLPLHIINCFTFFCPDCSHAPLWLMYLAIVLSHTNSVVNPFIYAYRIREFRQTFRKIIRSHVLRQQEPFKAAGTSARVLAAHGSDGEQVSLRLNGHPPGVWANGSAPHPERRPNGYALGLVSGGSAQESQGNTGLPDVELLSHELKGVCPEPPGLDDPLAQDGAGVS
Outline: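 HEK293-derived receptor preparation, radioligand displacement, 1.5 h, filtration + scintillation read. Loss of bound signal scored vs DMSO. Single-point 25 uM in duplicate first, then concentration-response for actives.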

Compound	AC50
Oc1ccc(C(c2ccc(O)cc2)(C(F)(F)F)C(F)(F)F)cc1	25 µM (active)
O=C(O)C(F)(F)C(F)(F)C(F)(F)C(F)(F)C(F)(F)C(F)(F)C(F)(F)C(F)(F)F	10.6 µM (active)
O=C(O)C(F)(F)C(F)(F)C(F)(F)C(F)(F)C(F)(F)C(F)(F)C(F)(F)C(F)(F)C(F)(F)F	7.6 µM (active)
Oc1c(Cl)c(Cl)c(Cl)c(Cl)c1Cl	13.1 µM (active)
CCNc1nc(NC(C)C)nc(SC)n1	10 µM (active)

The compounds below were run against human Adrenergic, Beta 1 Receptor (Adrb1), ADRB1 (gene 153) (UniProt P08588) (assay: NVS_GPCR_hAdrb1: NovaScreen (NVS) G Protein-Coupled Receptor Assay for human Adrenergic, Beta 1 Receptor (Adrb1) (AID 2283258)).
Chain of human Adrenergic, Beta 1 Receptor (Adrb1), ADRB1 (gene 153) (P08588 whole entry, looked up): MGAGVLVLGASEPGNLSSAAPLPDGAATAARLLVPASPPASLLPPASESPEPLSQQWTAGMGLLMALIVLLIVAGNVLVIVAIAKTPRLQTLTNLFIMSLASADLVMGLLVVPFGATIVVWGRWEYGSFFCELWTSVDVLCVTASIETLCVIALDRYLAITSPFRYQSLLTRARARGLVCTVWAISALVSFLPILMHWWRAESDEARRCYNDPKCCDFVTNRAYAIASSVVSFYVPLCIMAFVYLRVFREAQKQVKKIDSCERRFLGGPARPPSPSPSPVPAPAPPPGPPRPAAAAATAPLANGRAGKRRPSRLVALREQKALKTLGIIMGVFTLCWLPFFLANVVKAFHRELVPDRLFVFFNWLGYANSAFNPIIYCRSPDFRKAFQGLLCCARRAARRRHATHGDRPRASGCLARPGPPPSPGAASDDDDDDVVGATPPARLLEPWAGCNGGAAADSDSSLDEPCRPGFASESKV
Outline: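 Membranes/protein extracted from human neuroepithelioma cells, radioligand competition binding read by filtration and scintillation 2 h post-dose. Single 25 uM duplicate screen, then concentration-response follow-up; DMSO as negative control.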

Compound	AC50	outcome
Oc1ccc(C(c2ccc(O)cc2)(C(F)(F)F)C(F)(F)F)cc1	19.3 µM (active)	–
CCCCCCCCCC[N+](C)(C)CCCCCCCCCC	5.34 µM (active)	–
CCCCCCCCOC(=O)c1ccccc1C(=O)OCCCCCCCC	–	inactive
O=C(O)C(F)(F)C(F)(F)C(F)(F)C(F)(F)C(F)(F)C(F)(F)C(F)(F)C(F)(F)C(F)(F)F	21.3 µM (active)	–
CCCN(CCC)N=O	–	inactive

What follows are compounds tested against human Adrenergic, Alpha 2c Receptor (Adra2C), ADRA2C (gene 152) (UniProt P18825) (assay: NVS_GPCR_hAdra2C: NovaScreen (NVS) G Protein-Coupled Receptor Assay for human Adrenergic, Alpha 2c Receptor (Adra2C) (AID 2283259)).
Chain of human Adrenergic, Alpha 2c Receptor (Adra2C), ADRA2C (gene 152) (P18825 whole entry, looked up): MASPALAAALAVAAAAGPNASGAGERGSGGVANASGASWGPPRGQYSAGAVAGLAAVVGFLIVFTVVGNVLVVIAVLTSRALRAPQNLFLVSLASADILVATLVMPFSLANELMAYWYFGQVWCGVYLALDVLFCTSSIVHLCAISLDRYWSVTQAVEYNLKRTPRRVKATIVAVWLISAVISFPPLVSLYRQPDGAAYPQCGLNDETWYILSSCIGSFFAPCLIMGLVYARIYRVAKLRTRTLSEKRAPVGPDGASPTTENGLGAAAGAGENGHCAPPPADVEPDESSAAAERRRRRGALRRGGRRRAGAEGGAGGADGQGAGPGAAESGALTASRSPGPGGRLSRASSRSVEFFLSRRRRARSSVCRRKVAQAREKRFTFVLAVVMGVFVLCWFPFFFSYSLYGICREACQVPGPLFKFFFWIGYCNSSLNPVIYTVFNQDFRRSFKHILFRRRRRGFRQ
Experimental: NVS_GPCR_hAdra2C is a biochemical, single-readout assay that uses extracted gene-proteins from SF9 in a cell-free assay. Measurements were taken 1 hour after chemical dosing in a 96-well plate.NVS_GPCR_hAdra2C is one of one assay component(s) measured or calculated from the NVS_GPCR_hAdra2C assay. It is designed to make measurements of radioligand binding, a form of binding reporter, as detected with scintillation counting signals by Filter-based radiodetection technology.Data from the assay component NVS_GPCR_hAdra2C was analyzed into 1 assay endpoint. This assay endpoint, NVS_GPCR_hAdra2C, was analyzed in the positive analysis fitting direction relative to DMSO as the negative control and baseline of activity. Using a type of binding reporter, loss-of-signal activity can be used to understand changes in the binding as they relate to the gene ADRA2C. Furthermore, this assay endpoint can be referred to as a primary readout, because the performed assay has only produced 1 assay endpoint. To generalize the intended target to other relatable targets, this assay endpoint is annotated to the gpcr intended target family, where the subfamily is rhodopsin-like receptor.
Binding assays used specific radioligands (tritiated, iodinated) with non-radioactive competitive displacement ligands in agonist or antagonist protocols (as indicated) and various reference compounds and inhibitors to titrate specific binding to receptors and transporters. Most enzyme assays (CYPs, kinases, phosphatases, proteases, HDACs) used recombinant protein and specific substrates (fluorescence mostly, some colorimetric and radioactive) and inhibitors, followed by a biochemical separation of substrate and product. All assays for the biochemical HTS were initially run in duplicate at a single concentration (10 uM for CYP450 assays and 25 uM for all others). […] Each assay was run with positive and negative controls, and concurrent controls on every plate. The follow-up (secondary) screen tested active chemical-pairs in concentration series, as well as a few additional assays not tested in the primary screen, some selected negative inactives, and several cases re-run in the concentration series for confirmatory purposes.

Compound	AC50
CC(C)(c1ccccc1)c1ccc(O)cc1	9.37 µM (active)
Oc1ccc(C(c2ccc(O)cc2)(C(F)(F)F)C(F)(F)F)cc1	10.7 µM (active)
O=C(O)C(F)(F)C(F)(F)C(F)(F)C(F)(F)C(F)(F)C(F)(F)C(F)(F)C(F)(F)F	25 µM (active)
CCCCCCCCCC[N+](C)(C)CCCCCCCCCC	3.53 µM (active)
O=C(O)C(F)(F)C(F)(F)C(F)(F)C(F)(F)C(F)(F)C(F)(F)C(F)(F)C(F)(F)C(F)(F)F	10.9 µM (active)
